A selection: hits, their analogues and other compounds. The true share with any hit is near 8%.
HT1080 IDH1KD tx: qHTS for induction of synthetic lethality in tumor cells producing 2HG: qHTS for the HT-1080-IDH1KD cell line. Potency, µM (titrated, usually from 46.1 µM), inactives show top-dose activity, negative = toxicity, actives largely listed as cytotoxic. 360,000 compounds, 2% hits. HT-1080 IDH1 knockdown viability, ATP luminescence, 48 h. AID 686971, 2013;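 also: 0% = DMSO wells and -100% = cell-free medium wells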
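HT-1080-IDH1KD cells (IDH1 knocked down), 750/well in RPMI with 5% FBS, treated with compound 48 h at 37 degrees C. Viability by CellTiter-Glo luminescence, normalised to DMSO and no-cell wells; concentration-response curves classed.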
KB-3-1 tox: qHTS assay for MDR1-selective chemotherapeutics: Primary screen using the parental adenocarcinoma cell KB-3-1; KB-3-1 viability, CellTiter-Glo ATP luminescence, 72 h; Potency, µM (series often up to 46.1 µM), usual class: cytotoxic; 400,000 compounds, 1.4% hits; AID 1347075, 2019; also: % is scaled to controls: 0 for no effect and ±100 for the full control effect; nearly all actives have a fitted effect of over 60% in size
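Multi-concentration cytotoxicity screen in KB-3-1 cells grown in DMEM lacking phenol red with 10% FBS. After 72 h at 37 °C with compound, ATP-dependent luminescence was recorded.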
KB-V1 MDR tox: qHTS assay for MDR1-selective chemotherapeutics: Primary screen using the drug-selected MDR subline cells KB-V1. AID 1347076, 2019. KB-V1 MDR cells viability, CellTiter-Glo, 72 h. 400,000 compounds, 3.4% hits. Potency, µM (titrated, usually from 46.1 µM), hits mostly cytotoxic; also: % is scaled to controls: 0 for no effect and ±100 for the full control effect; nearly all actives have a fitted effect of over 60% in size
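KB-V1, DMEM (no phenol red) + 10% FBS; cpd pin-transferred, titration series; 72 h, 37 degrees C; CellTiter-Glo, luminescence. Data normalized, curve-fit.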
HT1080-NT tox: qHTS for induction of synthetic lethality in tumor cells producing 2HG: qHTS for the HT-1080-NT fibrosarcoma cell line; HT-1080-NT fibrosarcoma viability, CellTiter-Glo ATP luminescence, 48 h; 360,000 compounds, 1.6% hits; Potency, µM (titrated, usually from 46.1 µM), for the others: at the highest dose activity, negative = less viability, most hits filed as cytotoxic;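 also: NT is the 2HG producing partner of a matched IDH1 knockdown line; 0% = DMSO-treated cells and -100% = media-only wells without cells; nearly all actives have a fitted effect of over 55% in size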
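Luminescent CellTiter-Glo readout after 48 hours of compound exposure at 37 degrees C defined viability of HT-1080-NT cells. Activity was normalized to DMSO wells and cell-free media wells; concentration-response curves were fitted and assigned curve classes.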
MCF10A rereplic: A quantitative high throughput screen for small molecules that induce DNA re-replication in MCF 10a normal breast cells; MCF 10A DNA re-replication, Hoechst nuclear intensity, 48 h; Potency, µM (titrated, usually from 46.1 µM), without a hit: at the top dose activity, positive = re-replication, most hits filed as activators; 350,000 compounds, 2.9% hits; AID 624296, 2012; also: % of control where 0% means no effect; nearly all actives have a fitted effect of over 50% in size
SW480 rerep: A quantitative high throughput screen for small molecules that induce DNA re-replication in SW480 colon adenocarcinoma cells; SW480 DNA re-replication, Hoechst DNA content imaging, 48 h; Potency, µM (series often up to 46.1 µM), without a hit: top-dose re-replication activation, most hits filed as activators; 340,000 compounds, 1.8% hits; also: % of control where 0% means no effect; nearly all actives have a fitted effect of over 55% in size
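Treated cells incubate 48 hr (37 C, 5% CO2), are stained 40 min with Hoechst, and nuclear fluorescence is enumerated; a rise in nuclei with high DNA signal marks re-replication.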
* hit, by the source's call; i = inactive; ? = inconclusive; / = not tested or not shown. Calls follow the shape of the dose curve; as a rule, active = well fitted curve in the direction sought with a large enough effect; inconclusive = small, poorly fitted or top-dose-only effect, or another doubt; inactive = no such curve, though single readings can be large; an effect the other way counts as inactive or inconclusive. Potency is read from the fitted curve at half-maximal effect.

SMILES	HT1080 IDH1KD tx	KB-3-1 tox	KB-V1 MDR tox	HT1080-NT tox	MCF10A rereplic	SW480 rerep
Cc1cc(C)n2nc(C(=O)OCC(=O)N(C)Cc3ccccc3)nc2n1	13%	i	i	12%	-1%	-94%
O=C1Nc2ccccc2C12OCCO2	0%	i	i	4%	?	1%
CC1=CC(C)(C)Nc2ccc(OC(=O)C(C)N3C(=O)c4ccccc4C3=O)cc21 (centres undefined)	18µM*	?	?	21µM*	?	3.7µM*
Cc1ccc(Nc2cc(C)nn2-c2nc(C)cc(=O)[nH]2)cc1	?	1.4µM*	?	?	?	?
CN(C)c1ccc(NC(=O)Nc2ccc3c(c2)c(=O)n(C)n3-c2ccccc2)cc1	?	i	i	16µM*	/	/
CCCCC1(COC(=O)CCC(=O)O)C(=O)N(c2ccccc2)N(c2ccccc2)C1=O	5%	i	i	-8%	10%	0%
Cc1ccc(CCC(=O)Nc2ccc(Br)cc2)o1	-29%	i	i	-3%	?	15µM*
Cc1c([N+](=O)[O-])cc(N2C(=O)C=CC2=O)cc1[N+](=O)[O-]	13%	i	i	-3%	0%	0%
Cc1ccc(CNCc2c(C(=O)O)n(Cc3ccc(C)cc3)c3cc(C)ccc23)cc1	/	i	i	/	/	/
O=C(Nc1cccc(-n2cnnn2)c1)C1CCCN(C(=O)Cc2cccc(Cl)c2)C1 (centres undefined)	-7%	i	i	-12%	/	/
Cc1ccc(CCNc2ncnc(Cl)c2N)cc1	?	?	?	0.65µM*	-1%	9%
c1ccc2c(Nc3ccc4c(c3)OCCO4)c3c(nc2c1)CCCC3	?	i	?	16µM*	-7%	5%
C[n+]1cn(CC(O)COCc2ccccc2)c2ccccc21 (centres undefined)	-6%	i	i	-8%	6%	-2%
Cc1c(C(=O)NCc2ccc3c(c2)OCO3)sc(=O)n1Cc1ccc(S(=O)(=O)N(C)C)cc1	?	?	2.9µM*	-22%	/	/
CCn1nc(C)cc1-c1nnc(SCC(=O)Nc2ccccc2)n1CCCOC	10%	i	?	8%	-6%	2%
COc1ccc(/C=C/C(=O)c2ccccc2)cc1Cn1nnc2ccccc21	?	i	21µM*	?	12µM*	?
COc1ccc(Br)cc1CNC(=O)Cn1nc(C)n2cccc2c1=O	10%	i	i	9%	?	17%
CCc1ccc(C(=O)COC(=O)c2cc([N+](=O)[O-])ccc2N2CCOCC2)cc1	8.2µM*	?	6.5µM*	9.2µM*	4.6µM*	10µM*
CCCCn1nc(NC(=O)c2cccc(Cl)c2)c2cc3ccccc3nc21	/	i	i	/	/	/
COc1ccc(OCC(=O)c2c(O)c3ccccc3oc2=O)cc1	-1%	?	21µM*	-5%	?	-1%
CCc1nc(Nc2ccc(OC)c(OC)c2)c2nnn(Cc3ccccc3Cl)c2n1	?	i	?	-4%	?	-1%
Cc1c(C(=O)NC(=S)Nc2ccccc2N2CCCC2)cccc1[N+](=O)[O-]	-5%	i	13µM*	-2%	9%	12%
CC1=NN(C(=O)c2ccc(Cl)cc2)C(O)(c2ccccc2)C1 (centres undefined)	-19%	?	i	-13%	15µM*	?
CCc1nnc2c(Nc3cccc(F)c3)nc3ccc(C(=O)c4ccccc4)cc3n12	/	?	9.2µM*	/	/	/
CCOC(=O)Nc1ccc2c(c1)N(C(=O)CCN(CC)CC)c1ccccc1CC2	-23%	i	i	?	9%	0%
SMILES	HT1080 IDH1KD tx	KB-3-1 tox	KB-V1 MDR tox	HT1080-NT tox	MCF10A rereplic	SW480 rerep
Fc1ccc(-c2csc3ncnc(N4CCN(Cc5ccccc5)CC4)c23)cc1	6%	/	/	7%	-3%	-1%
O=C(NN1C(=O)C2C(c3ccccc3)C=CC(c3ccccc3)C2C1=O)c1ccncc1 (centres undefined)	6%	i	i	4%	-1%	-6%
O=C(CCCN1C(=O)/C(=C\c2cccs2)SC1=S)Nc1ccc(O)cc1	-27%	i	i	-6%	2%	21µM*
CCOc1ccccc1NC(=O)CCNC(=O)c1ccco1	0%	i	i	13%	-2%	-5%
Cc1ccc(C)c(N2N=C(C(=O)OCc3nnc(-c4cccs4)o3)CCC2=O)c1	-5%	i	i	-8%	-7%	1%
O=C1NC[C@H](c2ccccc2)N(CCC23CC4CC(CC(C4)C2)C3)C1=O	-11%	i	i	-8%	11%	-4%
O=C(CNC(=O)c1cccs1)c1ccc(F)cc1	0%	i	i	2%	23µM*	?
O=C(Nc1ccccc1)C1CCN(C(=O)c2ccco2)CC1	16%	i	i	20%	1%	-2%
Cc1ccc(NCc2nnc(SCC(=O)Nc3ncc(C)s3)n2Cc2ccco2)c(C)c1	?	i	i	?	21%	8%
Cc1ccc(O)c(NC(=S)NC(=O)/C=C/c2ccco2)c1	-22%	10µM*	?	-26%	11%	16µM*
O=C(CN(Cc1ccccc1)C(=O)CCC(=O)Nc1ccccn1)NCc1ccco1	9%	i	?	9%	11%	0%
COc1cccc(CN(C)CC(=O)Nc2cc3oc4ccccc4c3cc2OC)c1	2%	?	?	10%	2%	7%
Cc1cc(C2(c3ccc(O)c(C)c3)OC(=O)c3ccccc32)ccc1O	-6%	i	i	0%	?	?
Cc1ccccc1CNC(=O)c1c(C)oc2c1C1=NCCN1C=N2	/	i	i	/	/	/
Cc1cccc(C)c1OCCNC(=O)C(=O)NCc1ccco1	2.6µM*	1.5µM*	?	1.6µM*	2.9µM*	2.9µM*
CCCCCn1c(CN2CCCCC2C)nc2c1c(=O)n(C)c(=O)n2C (centres undefined)	-6%	i	4.6µM*	-3%	?	-5%
CC(C)(C)c1nnc(NS(=O)(=O)c2ccc([N+](=O)[O-])cc2)s1	-8%	i	i	-9%	-2%	4%
C/C(=N\NC(=O)CN1CCCCC1)c1ccccc1O	?	i	i	-22%	15%	6.5µM*
CC(NC(=O)c1ccc(F)cc1)c1nc2ccccc2n1Cc1ccccc1F (centres undefined)	?	i	2.1µM*	-15%	1%	26%
COc1cccc(C(NC(C)=O)c2nc(-c3cccnc3)cs2)c1 (centres undefined)	9%	i	i	1%	/	/
